Our source for the growth inhibition, inhibition and outcome values is PubChem BioAssay.

Experiment [1] is described as follows: antimalarial activity against Dd2 strain (AID 2302;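 active = growth inhibition above 50% at the single 2 µM test dose, taken to imply half-maximal potency below 2 µM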;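 note: 0% = DMSO untreated growth and 100% = chloroquine plus artemisinin killed control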). To be noted: P. falciparum Dd2 in RBCs, LDH growth readout, 72 h; at 2 µM; stronger effect = higher value.
Experiment [2] can be described thus: human hepatoma cell viability loss – ATP luminescence, cytotoxicity control for P. falciparum antimalarial project, primary screen (AID 2303;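 active = inhibition above 50%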;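 note: 0% = DMSO wells and 100% = digitonin-killed cells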). To be noted: HepG2 viability, 24-48 h, at 10 µM, stronger effect = higher value.
For experiment [3], the target named is L-lactate dehydrogenase (Plasmodium falciparum (isolate CDC / Honduras)) (UniProt Q27743). The experiment can be described thus: PfLDH activity inhibition – cell lysate, 3D7 strain, counter-screen for P. falciparum growth inhibition project (AID 2304).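 Note: 0% = vehicle and 100% = reference inhibitor.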 To be noted: P. falciparum 3D7 crude extract, LDH APAD/NBT absorbance; at 2 µM; stronger effect = higher value.
A short description of experiment [4]: inhibition of 3D7 malaria parasite growth – strain 3D7 (AID 2306).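 Note: 0% = DMSO wells and 100% = chloroquine plus artemisinin control wells.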 To be noted: P. falciparum 3D7 erythrocytic growth, LDH absorbance, 72 h; at 2 µM; stronger effect = higher value.
The target in experiment [5] is Calcium-dependent protein kinase 1 (Plasmodium falciparum (isolate 3D7)) (UniProt P62344). The experiment can be described thus: PfCDPK1 kinase inhibitors, biochemical, TCAMS library (AID 1159585; cut-off not given, nearly all actives have IC50 up to about 0.98 µM;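 note: inhibitors leave more ATP so luminescence rises with inhibition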). To be noted: recombinant PfCDPK1, Kinase-Glo ATP depletion luminescence.
The target of experiment [6] is Plasmodium falciparum protein kinase 6 (PK6, PF3D7_1337100) (UniProt Q8IDW1). The experiment can be described thus: PfPK6 kinase inhibitors, biochemical, TCAMS library (AID 1159586). To be noted: recombinant PfPK6, Kinase-Glo ATP depletion luminescence.
For experiment [7], the target named is Protein kinase 7 (PK7), Plasmodium falciparum 3D7 (PF3D7_0213400) (UniProt Q7YTF7). The experiment can be described thus: inhibition of Plasmodium PK7 catalytic activity – biochemical, TCAMS antimalarial set, Kinase-Glo luminescence (AID 1159587). To be noted: recombinant PfPK7, Kinase-Glo ATP depletion luminescence.
The target of experiment [8] is Calcium-dependent protein kinase 4 (Plasmodium falciparum (isolate 3D7)) (UniProt Q8IBS5). Put plainly: PfCDPK4 kinase inhibitors, biochemical, TCAMS library (AID 1159588; cut-off not given, nearly all actives have IC50 up to about 0.91 µM). To be noted: recombinant PfCDPK4, Kinase-Glo ATP depletion luminescence.

A number with no mark means an inactive call. For part of these data: Potency and affinity values are given separately. Activity calls are given as the source filed them. Unless noted, the rule behind the calls is not given here.

Sequence of L-lactate dehydrogenase (Plasmodium falciparum (isolate CDC / Honduras)) (Q27743 whole entry, looked up): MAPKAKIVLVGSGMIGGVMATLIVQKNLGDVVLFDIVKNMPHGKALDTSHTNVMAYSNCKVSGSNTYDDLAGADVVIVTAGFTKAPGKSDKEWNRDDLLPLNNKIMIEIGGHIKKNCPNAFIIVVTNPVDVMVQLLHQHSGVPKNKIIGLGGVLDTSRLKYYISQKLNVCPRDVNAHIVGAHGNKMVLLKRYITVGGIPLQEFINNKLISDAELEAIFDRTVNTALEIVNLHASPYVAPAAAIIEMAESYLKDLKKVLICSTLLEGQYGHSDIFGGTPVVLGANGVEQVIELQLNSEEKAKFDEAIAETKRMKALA
Sequence of Plasmodium falciparum protein kinase 6 (PK6, PF3D7_1337100) (Q8IDW1 1-305): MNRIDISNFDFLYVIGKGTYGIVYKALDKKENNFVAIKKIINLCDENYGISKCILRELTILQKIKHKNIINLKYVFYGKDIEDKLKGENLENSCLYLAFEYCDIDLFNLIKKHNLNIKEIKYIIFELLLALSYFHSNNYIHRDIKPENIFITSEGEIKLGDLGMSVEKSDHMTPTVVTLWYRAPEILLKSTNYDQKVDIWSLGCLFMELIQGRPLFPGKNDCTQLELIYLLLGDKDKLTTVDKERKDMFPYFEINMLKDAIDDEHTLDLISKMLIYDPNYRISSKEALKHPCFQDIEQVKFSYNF
Sequence of Calcium-dependent protein kinase 1 (Plasmodium falciparum (isolate 3D7)) (P62344 whole entry, looked up): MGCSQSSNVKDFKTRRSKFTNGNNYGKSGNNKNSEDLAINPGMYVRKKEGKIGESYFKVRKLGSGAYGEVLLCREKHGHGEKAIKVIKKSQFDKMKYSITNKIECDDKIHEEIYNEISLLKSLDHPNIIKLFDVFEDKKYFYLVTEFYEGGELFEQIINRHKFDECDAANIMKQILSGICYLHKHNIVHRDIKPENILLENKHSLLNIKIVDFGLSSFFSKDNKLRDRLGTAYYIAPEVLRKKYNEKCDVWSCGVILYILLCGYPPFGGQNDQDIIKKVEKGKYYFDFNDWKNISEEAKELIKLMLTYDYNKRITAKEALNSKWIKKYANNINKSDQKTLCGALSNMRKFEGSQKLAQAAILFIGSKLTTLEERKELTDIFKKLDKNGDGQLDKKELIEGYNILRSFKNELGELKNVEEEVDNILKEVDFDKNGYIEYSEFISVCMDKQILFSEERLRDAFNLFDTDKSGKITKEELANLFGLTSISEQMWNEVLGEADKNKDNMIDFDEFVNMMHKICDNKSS
Sequence of Protein kinase 7 (PK7), Plasmodium falciparum 3D7 (PF3D7_0213400) (Q7YTF7 1-343): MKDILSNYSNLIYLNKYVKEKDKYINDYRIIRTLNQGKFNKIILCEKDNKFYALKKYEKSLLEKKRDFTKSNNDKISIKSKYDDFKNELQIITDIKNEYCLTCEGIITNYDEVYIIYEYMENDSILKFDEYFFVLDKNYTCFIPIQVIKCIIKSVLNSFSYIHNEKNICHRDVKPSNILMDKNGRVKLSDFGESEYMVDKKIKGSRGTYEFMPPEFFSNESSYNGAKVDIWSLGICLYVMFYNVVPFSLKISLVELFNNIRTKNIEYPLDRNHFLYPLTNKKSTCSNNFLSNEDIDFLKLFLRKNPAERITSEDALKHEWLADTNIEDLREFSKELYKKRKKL
Sequence of Calcium-dependent protein kinase 4 (Plasmodium falciparum (isolate 3D7)) (Q8IBS5 whole entry, looked up): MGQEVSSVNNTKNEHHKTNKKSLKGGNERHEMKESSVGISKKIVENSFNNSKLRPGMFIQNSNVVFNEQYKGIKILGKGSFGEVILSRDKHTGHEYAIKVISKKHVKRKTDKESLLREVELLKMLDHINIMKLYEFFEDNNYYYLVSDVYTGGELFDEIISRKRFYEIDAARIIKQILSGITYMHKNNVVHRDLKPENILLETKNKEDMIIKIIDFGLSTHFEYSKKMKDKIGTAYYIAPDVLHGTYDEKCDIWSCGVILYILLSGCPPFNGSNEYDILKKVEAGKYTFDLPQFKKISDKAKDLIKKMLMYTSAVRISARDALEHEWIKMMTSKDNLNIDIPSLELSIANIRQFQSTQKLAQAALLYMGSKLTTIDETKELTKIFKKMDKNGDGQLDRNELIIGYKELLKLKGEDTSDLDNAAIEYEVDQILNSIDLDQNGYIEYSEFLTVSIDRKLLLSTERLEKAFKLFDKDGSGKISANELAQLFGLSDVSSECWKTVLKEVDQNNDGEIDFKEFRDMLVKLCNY

For the compound `CCN(CC)CCNC(=O)c1ccc(NC(=O)c2oc3c(Cl)cccc3c2C)cc1`, the growth inhibition in experiment [1] was 68% (active); in experiment [4], 98% (active). Moreover, the inhibition was 24% in experiment [2] and 5% in experiment [3]. The outcome in experiment [5], in experiment [6], in experiment [7] and in experiment [8] was inactive.

On to `Cc1cccc2[nH]c(-c3ccc(-c4ccc(NC(=O)NCc5ccccc5)cc4)s3)nc12`, for which the growth inhibition was 8% in experiment [1] and 93% (active) in experiment [4]. The inhibition in experiment [2] was 79% (active); in experiment [3] it was 5%. Moreover, the outcome in experiment [5], in experiment [6], in experiment [7] and in experiment [8] was inactive.

With `CCN1CCC(N(Cc2ccc(-c3ccc(C(F)(F)F)cc3)o2)C(=O)Cn2c(CCc3cccc(F)c3F)nc(=O)c3ccccc32)CC1`, the results for the growth inhibition in experiment [1] and in experiment [4] were 88% (active) and 91% (active), respectively. Moreover, the inhibition in experiment [2] is 45%; in experiment [3] it was -1%. For the same compound, the result in experiment [5], in experiment [6], in experiment [7] and in experiment [8] was inactive.

As for `Cn1cc(C(=O)Nc2cccc(-c3cccc(-c4nc5ccc(F)cc5[nH]4)c3)c2)n(C)c1=O`, the growth inhibition in experiment [1] is 50% (active); in experiment [4], 98% (active). For the same compound, the inhibition is 15% in experiment [2] and -1% in experiment [3]. Besides, the outcome in experiment [5], in experiment [6], in experiment [7] and in experiment [8] was inactive.

`COc1cccc(O)c1CN1CCC2(CCCN(Cc3ccc(F)cc3)C2)C1` (centres undefined): the growth inhibition in experiment [1] was 72% (active); in experiment [4], 98% (active). In addition, the values for the inhibition in experiment [2] and in experiment [3] were 21% and 1%, respectively. Also, the outcome in experiment [5], in experiment [6], in experiment [7] and in experiment [8] was inactive.

Take `N#Cc1ccccc1Sc1ccccc1C(=O)Nc1ccc2ccccc2n1`: the growth inhibition in experiment [1] was 85% (active); in experiment [4], 92% (active). The inhibition in experiment [2] is -3%; in experiment [3] it was 0%. Also, the result in experiment [5], in experiment [6], in experiment [7] and in experiment [8] was inactive.

`Cc1ccc(O)c(CN2CCCC(COC(c3ccc(F)cc3)c3ccc(F)cc3)C2)c1` (centres undefined): the growth inhibition in experiment [1] and in experiment [4] was 98% (active) throughout. Moreover, the inhibition was 19% in experiment [2] and 0% in experiment [3]. In addition, the outcome in experiment [5], in experiment [6], in experiment [7] and in experiment [8] was inactive.

As to `CCCCCCc1cnc2nc(N)nc(N)c2c1C`, the growth inhibition in experiment [1] is 20%; in experiment [4], 93% (active). The inhibition in experiment [2] was 67% (active); in experiment [3], -8%. The outcome in experiment [5], in experiment [6], in experiment [7] and in experiment [8] was inactive.

On to `O=S(=O)(NCCN1CCCC1)c1cccc(-c2ccc(CNCc3ccc(F)cc3)cc2)c1`, for which the growth inhibition in experiment [1] is 41%; in experiment [4], 104% (active). Moreover, the inhibition was 38% in experiment [2] and 6% in experiment [3]. Further, the outcome in experiment [5], in experiment [6], in experiment [7] and in experiment [8] was inactive.

With `COc1cc(CNC2Cc3ccccc3C2)ccc1Oc1ccc2nc[nH]c2c1`, the growth inhibition in experiment [1] was 50% (active); in experiment [4], 98% (active). Besides, the values for the inhibition in experiment [2] and in experiment [3] were 30% and -1%, respectively. The outcome in experiment [5], in experiment [6], in experiment [7] and in experiment [8] was inactive.

For `O=C(Cc1cccc(Cl)c1)Nc1cccc(-c2c[nH]c3nc(Nc4cccc(O)c4)ncc23)c1`, the growth inhibition was 74% (active) in experiment [1] and 100% (active) in experiment [4]. In addition, the inhibition was 23% in experiment [2] and 3% in experiment [3]. For the same compound, the outcome in experiment [5], in experiment [6], in experiment [7] and in experiment [8] was inactive.

For `CCN(CC)CCCN(Cc1ccc(-c2ccc(C(F)(F)F)cc2)cc1)C(=O)Cn1c(SCc2cccc(F)c2F)cc(=O)c2ccccc21`, the growth inhibition in experiment [1] is 82% (active); in experiment [4], 87% (active). Besides, the figures for the inhibition in experiment [2] and in experiment [3] were 45% and 7%, respectively. In addition, the result in experiment [5], in experiment [6], in experiment [7] and in experiment [8] was inactive.

Consider `CCOc1cc2c(cc1OCC)C(c1cc(OC)c(O)cc1Cl)NCC2` (centres undefined), for which the growth inhibition was 97% (active) in experiment [1] and 100% (active) in experiment [4]. Besides, the inhibition in experiment [2] is 15%; in experiment [3] it was -7%. Further, the result in experiment [5], in experiment [6], in experiment [7] and in experiment [8] was inactive.

For `O=C(Nc1ccc(F)cc1)NC1CCN(c2ccnc3cc(Cl)ccc23)CC1`, the growth inhibition in experiment [1] was 57% (active); in experiment [4], 97% (active). Also, the figures for the inhibition in experiment [2] and in experiment [3] were 10% and 0%, respectively. Further, the result in experiment [5], in experiment [6], in experiment [7] and in experiment [8] was inactive.

Take `COc1cc(C(=O)NC2CCN(Cc3ccccc3)CC2)ccc1-c1nc2cc(Cl)c(Cl)cc2[nH]1`: the growth inhibition in experiment [1] is 100% (active); in experiment [4] it was 103% (active). In addition, the inhibition was 14% in experiment [2] and 4% in experiment [3]. The outcome in experiment [5], in experiment [6], in experiment [7] and in experiment [8] was inactive.

In the case of `COc1ccc2nccc(NC(=O)OC3CCC(NCc4ccc5c(n4)NC(=O)CS5)CC3)c2c1` (centres undefined), the values for the growth inhibition in experiment [1] and in experiment [4] were 39% and 98% (active), respectively. In addition, the inhibition was 9% in experiment [2] and -6% in experiment [3]. Besides, the outcome in experiment [5], in experiment [6], in experiment [7] and in experiment [8] was inactive.

Turning to `Cn1nc(C(F)(F)F)cc1-c1ccc(C(=O)Nc2ccc3c(c2)CNCC3(C)C)s1`, the growth inhibition in experiment [1] is 36%; in experiment [4], 88% (active). The inhibition was 10% in experiment [2] and -1% in experiment [3]. The result in experiment [5], in experiment [6], in experiment [7] and in experiment [8] was inactive.

On to `CCc1ccc(N2C(=O)C3C(Cc4ccc(OC(C)(C)C)cc4)NC4(C(=O)N(Cc5ccccc5)c5ccc(F)cc54)C3C2=O)cc1` (centres undefined), for which the growth inhibition in experiment [1] was 49%; in experiment [4] it was 96% (active). The inhibition in experiment [2] was 9%; in experiment [3], -10%. The outcome in experiment [5], in experiment [6], in experiment [7] and in experiment [8] was inactive.
